# Screening results deposited in PubChem by The Scripps Research Institute Molecular Screening Center.
# ssDAF12 agonist: S. stercoralis DAF-12 activation, primary screen. activation, % at 6.8 µM. AID 652126. hit rate 1% among 370,000. HEK293 ssDAF-12/GRIP1 lit1-tk-luc reporter, luminescence; % of 3 µM dafachronic acid response;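 active = activation above the mean over all tested compounds plus 3 SD, cut at about 0.9% in these data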;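 note: 0% = DMSO-only wells and 100% = 3 µM delta7-dafachronic acid wells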
# DAX1 inh-1: inhibitors of DAX1 repression of SF-1 activated StAR promoter; hit rate 1.1% among 370,000; inhibition, % at 6.8 µM; HEK293T StAR-luciferase reporter, SF-1/DAX-1 repression relief;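 active = inhibition above the mean over all tested compounds plus 3 SD, cut at about 3.6% in these data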;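 note: 0% = DAX-1 cells with DMSO and 100% = cells lacking DAX-1 with DMSO; higher inhibition means more luminescence from relief of DAX-1 repression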
# hgDAF-12 ag: activates the H. glycines DAF-12 receptor ligand-binding domain. AID 687014. hit rate 1.8% among 370,000. activation, % at 6.8 µM. HEK293 GAL4-hgDAF12 UAS-luciferase reporter, agonist luminescence; normalized to butyrate control;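 active = activation above a cutoff set at the mean of all screened compounds plus 3 SD, cut at about 10% in these data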;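 note: 0% = DMSO wells and 100% = sodium butyrate wells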
# DAX1 inh-2: NR0B1 (DAX1) inhibition. inhibition, % at 6.75 µM. HEK293 Gal4-DAX1 luciferase reporter, luminescence. hit rate 0.99% among 340,000. AID 504766. P51843;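 active = inhibition above the mean over all tested compounds plus 3 SD, cut at about 4.2% in these data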;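 note: 0% = DAX1-transfected cells with DMSO and 100% = empty-vector control cells with DMSO; inhibition shows as a rise in luminescence from relieved DAX1 repression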
# Target sequence (P51843 207-470 limits assumed): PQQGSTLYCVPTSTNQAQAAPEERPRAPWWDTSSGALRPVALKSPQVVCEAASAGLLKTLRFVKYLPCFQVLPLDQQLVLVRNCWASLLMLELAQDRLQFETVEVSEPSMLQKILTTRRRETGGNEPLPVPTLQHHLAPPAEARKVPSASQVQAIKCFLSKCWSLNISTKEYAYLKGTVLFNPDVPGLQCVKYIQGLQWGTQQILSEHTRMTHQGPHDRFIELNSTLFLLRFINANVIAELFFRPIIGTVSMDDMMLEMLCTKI
# hcDAF12 agonist: activators of H. contortus DAF-12 nuclear receptor. HEK293 hcDAF-12 lit1-tk-luc reporter, luminescence; 0% DMSO, 100% Δ7-dafachronic acid. activation, % at 6.8 µM. hit rate 1.4% among 370,000. AID 652067;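 active = activation above the mean of all tested compounds plus 3 SD, cut at about 5.5% in these data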;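 note: 100% = response to 3 µM Δ7-dafachronic acid high control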
# LXRb hcDAF ctr: counter-screen for hcDAF-12 agonists: agonists of human LXR-beta; shares compounds with hcDAF12 agonist; 3,400 tested, under 10 active; AID 743027; activation, % at 6.8 µM; HEK293 Gal4-LXR tk-luc reporter, luminescence, 24 h; normalized: DMSO 0%, positive control 100%;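 active = mean percent activation of the reporter above a cutoff set as the average over tested compounds plus their standard deviation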
# hcDAF12 ag: hcDAF-12 agonism, confirmation assay; hit rate 61% among 3,400; activation, % at 6.8 µM; shares compounds with hcDAF12 agonist; HEK293 hcDAF-12 lit1-tk-luc reporter, luminescence; % of Δ7-dafachronic acid response; AID 743032;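 active = mean activation across triplicate tests above the threshold derived from the earlier primary screen, cut at about 5.5% in these data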;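 note: 0% = DMSO only wells and 100% = 3 µM Δ7-dafachronic acid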
# * hit, by the source's call; . = not tested or not shown. Only some compounds are listed: those with a hit (about 4.1% of all), similar ones and a draw of the others.
SMILES,ssDAF12 agonist,DAX1 inh-1,hgDAF-12 ag,DAX1 inh-2,hcDAF12 agonist,LXRb hcDAF ctr,hcDAF12 ag
Nc1ccc2c(=O)[nH][nH]c(=O)c2c1,0,-1,3,-1,-2,.,.
COc1ccc(S(=O)(=O)N2CCC(C(=O)NC(c3nc4ccccc4[nH]3)C(C)C)CC2)cc1 (stereo not given),-1,3,-2,0,-1,.,.
O=C(NC1=NCCS1)c1cccc(NC(=O)c2ccco2)c1,-1,0,0,-1,4,.,.
CC(=O)Nc1cccc2ccc(O)cc12,-1,2,-1,-1,6.7*,0,3
O=C(O)c1ccc(-c2noc(-c3cccc(Cl)c3)n2)cc1,-1,0,1,0,0,.,.
CN1CCN(C(=O)CNC(=O)c2cccs2)CC1,0,1,3,3,7.8*,0,1
CCCNC(=O)NC(=O)CSc1ccc2c(c1)OCCO2,-1,0,-2,0,-1,.,.
CCOc1ccc(C(=O)Nc2cccc(C(C)=O)c2)cc1[N+](=O)[O-],-1,0,-3,0,-2,.,.
Cc1ccc(-c2nnc(SCC(=O)Nc3ccc(Oc4ccccc4)cc3)n2-c2ccc(Cl)cc2)cc1,-1,-1,-2,.,0,.,.
CCOc1ccc(-n2c(SCC(=O)Nc3ccc(S(=O)(=O)Nc4nccs4)cc3)nnc2-c2ccc(C(C)(C)C)cc2)cc1,-1,0,3,.,1,.,.
Cn1c(=O)cc(OCCCC(=O)Nc2cc(-c3cn[nH]c3)ccn2)c2ccccc21,-3,.,-11,.,-6,.,.
O=[N+]([O-])c1ccc(N/N=C/c2cccnc2)cc1,-1,-1,7,2,0,.,.
Cc1sc(NC(=O)c2ccc(Cl)s2)c(C(N)=O)c1C,2.0*,2,13*,4.6*,10*,1,14*
Cc1ccc(-c2noc(-c3ccccc3F)n2)cc1,2.1*,3.7*,12*,2,17*,2,13*
CC(=O)c1cc(-c2cnn(Cc3ccccc3)c2)c(=O)n2c1CCC2,-1,0,2,.,1,.,.
COc1ccc(CN(C)C(=O)C2CCCN(c3nc4ccccc4o3)C2)cc1 (stereo not given),-1,-1,-1,.,-3,.,.
COc1ccc(Nc2cccc3ccccc23)cc1,1.3*,1,5,0,6.9*,1,6.5*
Cc1ccc(N/N=C(\C#N)C(=N)N2CCCCC2)cc1,1.2*,3,19*,7.4*,6.9*,2,11*
S=C(N/N=C/c1ccco1)NC1CC2CCC1C2 (stereo not given),0,0,5,0,-1,.,.
O=C(NC(=O)c1cc([N+](=O)[O-])ccc1Cl)C1=C(N2CCCC2)COC1=O,-1,0,-1,-1,-2,.,.
CCNS(=O)(=O)c1ccc(OC)c(C)c1,-2,0,0,0,-1,.,.
COc1ccc(C[N+]2=C(N)NC3=C4CCCCC4n4c(=O)n(-c5ccccc5)c(=O)n4C3C2)c(OC)c1 (stereo not given),-2,-1,0,.,-1,.,.
Clc1ccc(-c2nc3c4ccccc4ccn3c2CC2CCCCC2)cc1,1.6*,1,6,.,6.7*,0,6.7*
C=CCc1cccc(CNc2nc3ccccc3n2CC)c1O,-1,-1,3,0,-1,.,.
CCOC(=O)CC(=O)CSc1nc2c(cc1C#N)CCCCCC2,-1,0,0,0,1,.,.
SMILES,ssDAF12 agonist,DAX1 inh-1,hgDAF-12 ag,DAX1 inh-2,hcDAF12 agonist,LXRb hcDAF ctr,hcDAF12 ag
O=C(O)c1ccccc1C(=O)c1ccc2c(c1)CCC2,-1,0,0,-1,6.9*,0,1
COc1cc(CNc2ccc(N3CCCC3)cc2)ccc1OCc1ccccc1,1,-1,6,0,7.7*,0,5.9*
O=C1/C(=C/Nc2ccc3c(c2)OCO3)CCc2ccccc21,0,1,9,-3,9.4*,1,7.5*
COc1ccccc1/C=N/N(C(C)=O)c1nc(-c2ccc(F)cc2)cs1,1.2*,1,9,3,7.2*,1,11*
Cc1cc(=O)[nH]c(-c2ccccc2O)n1,.,.,.,1,.,.,.
O=C(CSc1nc2ccccc2s1)Nc1cc(S(=O)(=O)N2CCOCC2)ccc1O,0,0,0,1,9.7*,0,5
COc1ccc(NC(=O)c2cc(-c3ccc(F)cc3C)n[nH]2)cc1OC,-1,2,-4,.,-3,.,.
Cc1cnc(NC(=O)c2cc3c(s2)CCCC3)s1,0,2,3,-2,9.0*,2,7.0*
O=C(c1cccs1)N1CC[C@H]2[C@H](CCCN2Cc2ccc(F)cc2)C1,-2,0,0,.,-1,.,.
O=C(NNC(=O)C1CCC1)c1ccc(F)cc1,-2,0,-1,0,-1,.,.
COc1ccccc1Cc1c(-c2ccc(F)cc2)nc2cc(C)c(Br)c(C)n12,1.1*,1,8,.,8.6*,0,6.7*
Cc1cc2nc(-c3ccc(Cl)cc3)c(Cc3ccsc3)n2c(C)c1Br,0.9*,-1,2,.,6.8*,0,3
COc1ccc(CN(C(=O)c2cc3ccccc3oc2=O)C2CCS(=O)(=O)C2)cc1OC (stereo not given),0,1,10,0,10*,1,3
Cc1cc(C)cc(C(=O)Oc2cc(C)[nH]c(=O)c2[N+](=O)[O-])c1,-1,0,0,1,8.5*,0,1
NC(=O)[C@@H]1[C@@H]2C(=O)N(c3ccc(F)cc3)C(=O)[C@@H]2[C@H]2C=Cc3ccccc3N21,0,0,1,.,7.5*,0,5
COc1ccc(NC(=O)[C@@]2(CC(=O)O)CC(/C=C/c3ccccc3)=NO2)cc1,0,0,1,1,7.9*,0,1
CCCCn1cnc2c(oc3nc4c(cc32)CCCC4)c1=O,0,3,11*,0,8.3*,1,4
O=C(Nc1ccc(OC(F)(F)F)cc1)c1ccc2ccccc2n1,1,1,9,0,7.8*,0,7.7*
O=C(/C(=C(\[O-])c1ccccc1)[n+]1ccc2ccccc2c1)c1ccccc1,1,1,3,0,8.1*,0,5
Cc1ccc(C)c(S(=O)(=O)Nc2ccc(O)c3ccccc23)c1,-1,-1,-4,-2,8.0*,0,3
COc1cccc(NC(=O)C2(S(=O)(=O)c3ccc(Cl)cc3)CC2)c1,-2,0,0,1,-2,.,.
COc1ccc2oc(=O)c(/C(C)=N/Nc3nc(-c4cc(C)ccc4C)cs3)cc2c1,-1,-1,-1,0,6.7*,0,0
